Rows were chosen to be rich in hits. Some 2.5% of all compounds tested hit in one or more screens of this group.
Cruzain inh noDet: inhibitors of Trypanosoma cruzi cruzain without detergent. 200,000 tested, 2.3% active. purified cruzain, Z-FR-AMC fluorescence, no detergent. AID 1476. Potency, µM, for the others: max response, negative = inhibition, hits mostly inhibitors;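 also: plate controls were enzyme without inhibitor for no effect and buffer without enzyme for full effect; nearly all actives have a fitted effect of over 40% in size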
Target sequence (P25779 123-467 limits assumed): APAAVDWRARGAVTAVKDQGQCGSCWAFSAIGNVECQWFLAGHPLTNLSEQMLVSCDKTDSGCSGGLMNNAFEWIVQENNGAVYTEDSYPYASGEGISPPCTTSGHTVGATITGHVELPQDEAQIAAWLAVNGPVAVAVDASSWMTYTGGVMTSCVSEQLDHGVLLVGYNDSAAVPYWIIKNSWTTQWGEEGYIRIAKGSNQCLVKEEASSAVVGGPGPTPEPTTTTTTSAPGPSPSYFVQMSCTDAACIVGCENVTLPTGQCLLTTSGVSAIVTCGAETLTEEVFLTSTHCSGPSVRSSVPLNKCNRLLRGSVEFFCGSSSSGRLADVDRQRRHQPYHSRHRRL
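Detergent-free condition (0.00005% Triton X-100) in acetate buffer pH 5.5 with DTT. 1.5 nM enzyme and compound were pre-mixed 15 min, then 2 uM Z-FR-AMC substrate added; reaction progress from fluorescence change between first and third reads (60 s).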
Cruzain Triton: blocks cruzain activity in presence of Triton detergent. purified cruzain, Z-FR-AMC fluorescence, 0.01% Triton. Potency, µM, without a hit: max response, negative = inhibition, hits mostly inhibitors. 200,000 tested, 0.43% active. AID 1478;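 also: plate controls were neutral wells for no effect and buffer without enzyme for full effect; nearly all actives have a fitted effect of over 40% in size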
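Cruzain (1.5 nM) preincubated 15 min at RT with compound in 100 mM sodium acetate pH 5.5, 5 mM DTT, 0.01% Triton X-100. Reaction started with 2 uM Z-FR-AMC; AMC fluorescence (ex 360/em 450 nm) change over 60 s gave rate.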
* marks the source's active call; other numbers are inactive results; ? = inconclusive; ! = a repeat was not active. Calls follow the shape of the dose curve; as a rule, active = well fitted curve in the direction sought with a large enough effect; inconclusive = small, poorly fitted or top-dose-only effect, or another doubt; inactive = no such curve, though single readings can be large; an effect the other way counts as inactive or inconclusive. Potency is read from the fitted curve at half-maximal effect.

SMILES	Cruzain inh noDet	Cruzain Triton
Cc1cc(NS(=O)(=O)c2ccc(Nc3nc(-c4sc(NC(=O)c5ccccc5)nc4C)cs3)cc2)no1	6.3µM*	-11%
Cc1c(-c2nnc(SCC(=O)Nc3ccccc3F)o2)nnn1-c1ccc(F)cc1	-2%	-8%
CC(=O)c1ccc(Sc2nnnn2-c2ccccc2)c([N+](=O)[O-])c1	1%	0%
CCOC(=O)c1cnn(-c2cccc(Cl)c2)c1C1CCN(C(=O)OC(C)(C)C)CC1	-7%	-1%
COc1cc(/C(C)=N\NC(N)=S)cc(OC)c1OC	1.3µM*	5µM*
O=C(NCc1ccccc1Cl)c1cc2cccc3c2n1CCS3	?	-3%
COc1ccc(C2C(C(=O)Nc3ccccc3)=C(C)Nc3nc(-c4ccccc4Cl)nn32)cc1OC (stereo unspecified)	26%	-7%
O=C1O/C(=C/c2ccccc2)N=C1c1ccccc1	16µM*	13µM*
COC(=O)c1c(NC(=O)C2c3ccccc3Oc3ccccc32)sc(C)c1C	25µM*	0%
Cc1ccc(NC(=O)C2CC(=O)N/C(=N/N=C/c3ccco3)S2)cc1C (stereo unspecified)	13µM*	-3%
CC[C@H]1C(c2cccc(Cl)c2)=NN(c2ccccc2)[C@@H]1CO	-11%	1%
O=C(NCc1nc2ccccc2[nH]1)c1c(F)cccc1F	-6%	?
CC1CCCN(CCOc2ccc(Br)cc2)C1 (stereo unspecified)	5%	3%
CCn1c2c(c(=O)n3ncc(C(=O)Nc4ccc(F)cc4Cl)c13)CN(Cc1ccc(OC)cc1)CC2	3%	-4%
Cc1cc(NC(=O)c2ccc3c(c2)C(=O)N(C)C3=O)no1	10%	2%
COc1cc(/C=C/c2nc(C#N)c(NCCc3ccccc3)o2)cc(OC)c1OC	?	9%
Cc1ccc(-n2nc(C)c3c(C)cc(=O)n(CC(=O)Nc4cccc(C)c4C)c32)cc1	-5%	-1%
O=C(c1ccco1)N(Cc1cccs1)c1ccc(F)cc1	-10%	-4%
Cc1ccc2c(CC(=O)Nc3ccc(S(=O)(=O)N4CCCCC4C)cc3)coc2c1 (stereo unspecified)	25µM*	-6%
Clc1ccc(CCNc2nc3ccccc3n3nnnc23)cc1	25µM*	4%
N#Cc1c(OCC(=O)c2ccccc2)nc2c(c1-c1ccco1)CCc1ccccc1-2	7.9µM*	14µM*
Cc1ccc(-c2cc(-c3ccc(Cl)cc3)c(C#N)c(N)n2)o1	?	0%
C/C(=N\NC(=O)c1cccc(S(=O)(=O)Nc2ccccc2Cl)c1)c1ccc(-n2ccnc2)cc1	20µM*	-5%
Cc1nn(-c2ccccc2)c(Cl)c1C1C(C#N)=C(N)Oc2c1c(=O)oc1ccccc21 (stereo unspecified)	16µM*	-1%
CCS(=O)(=O)N1Cc2ccccc2CC1C(=O)Nc1nc2c(C)cccc2s1 (stereo unspecified)	25µM*	-12%
SMILES	Cruzain inh noDet	Cruzain Triton
COc1ccccc1NC(=O)c1oc2ccccc2c1NC(=O)c1ccc(S(=O)(=O)N(C)C)cc1	-6%	0%
CCn1c(COc2ccc3c(c2)CCCC3)nnc1SCC(=O)Nc1nccs1	7.9µM*	9%
COc1ccc(-c2cc(C(=O)OCC(=O)c3ccc(C)c([N+](=O)[O-])c3)c3ccccc3n2)cc1	10µM*	-1%
COc1ccc(C(=O)OC2=C(C(=O)c3ccccc3)N(C)S(=O)(=O)c3ccccc32)cc1OC	-2%	-3%
Nc1nc(-c2ccccc2)c(-c2ccccc2)c(-c2nc(N)nc(-c3ccccc3)c2-c2ccccc2)n1	-1%	2%
COCCn1c(=O)c(-c2cccs2)nc2cnc(N(C)C)nc21	-5%	1%
O=C(Nc1cccc2ccccc12)c1nn(C23CC4CC(CC(C4)C2)C3)cc1Br	10µM*	3%
c1ccc(Nc2ncnc3sc4c(c23)CCC4)cc1	-7%	-5%
CN(C)CCCNc1oc(/C=C/c2ccc(F)cc2)nc1C#N	25µM*	?
Cc1cc(C(=O)Cn2nc(C(=O)O)c3ccccc3c2=O)c(C)n1-c1ccccc1	25µM*	-9%
COc1cc(NS(=O)(=O)c2ccc(C)cc2C)cc(OC)c1OC	1%	2%
Cn1c(SCC(=O)N2CCCc3ccccc32)ncc(C(=O)Nc2ccc(Cl)cc2)c1=O	10%	0%
COc1ccc(CCn2c(N)c(S(=O)(=O)c3cccs3)c3nc4ccccc4nc32)cc1OC	-3%	-10%
Cc1cccc(Nc2nc(NCC3CCCO3)nc(N)c2[N+](=O)[O-])c1 (stereo unspecified)	22%	-3%
Cc1nn(-c2ccccc2)c(Cl)c1C1C(C#N)=C(N)Oc2c1c(C)nn2-c1ccccc1 (stereo unspecified)	2%	-2%
N#C/C(=C\c1ccc(-c2ccc(C(=O)O)cc2)o1)C(=O)Nc1ccccc1C(=O)O	2%	-3%
COc1ccc(NC(=O)C(CC(C)C)NC(=O)C2CCCCC2)cc1 (stereo unspecified)	3%	-2%
NC(=NCc1ccccc1)NC(=O)c1nc(Cl)c(N)nc1N	14µM*!	-13%
O=C1C2C3C=CC(C3=C(c3ccccc3)c3ccccc3)C2C(=O)N1CCO (stereo unspecified)	?	-8%
CCN(CC)S(=O)(=O)c1ccc2c(c1)N(CC(=O)NCCCN1CCN(c3cc(Cl)ccc3C)CC1)C(=O)CO2	4%	0%
Cc1cc(Br)ccc1NC(=O)C1CCN(S(=O)(=O)c2cccc3nsnc23)CC1	?	6%
Cc1ccc(C)c(N2CCN(C(=O)c3cc(C)nc4c3c(C)nn4-c3cccc(F)c3)CC2)c1	-5%	6%
O=C(COc1ccccc1Cl)Nc1nc(-c2ccc(F)cc2)ns1	?	2%
Cc1cc(C(=O)COC(=O)c2cc(Cl)ccc2N)c(C)n1Cc1ccco1	25µM*	-10%
CC(=O)c1ccc(NC(=O)c2sc(-n3nc(C)c(Cc4ccc5c(c4)OCO5)c3C)nc2C)cc1	-9%	-1%
SMILES	Cruzain inh noDet	Cruzain Triton
CCOC(=O)c1oc2ccc(S(=O)(=O)n3nc(-c4ccc(Cl)cc4)cc3N)cc2c1C	13µM*	2%
CCC(Oc1ccccc1)C(=O)Nc1ccc2oc(-c3ccc(OC)cc3)nc2c1 (stereo unspecified)	1%	0%
C=CCNS(=O)(=O)c1ncnc2nc[nH]c12	-5%	-2%
N#Cc1c(-c2ccccc2)nc2n(-c3ccccc3)nc(C(=O)Nc3ccccc3)n2c1=O	10µM*	2%
Cc1cccc(CNc2ncnc3ccc(-c4ccc(C(=O)N(C)C)cc4)cc23)c1	?	-2%
C[C@H](NCCN(C)C)[C@@H]1CCC2C3CCc4cc(O)ccc4[C@H]3CCC21C (stereo partly specified)	1%	8%
Cc1cccc(NC(=O)N2CC(=O)Nc3sc4c(c3C2c2ccccc2)CCCC4)c1C (stereo unspecified)	3%	-5%
COc1ccc(N2CCN(C(=O)c3ccc(C)c(NC(=O)c4nsc5ccccc45)c3)CC2)cc1	-18%	2%
COCCn1c(C)cc(C2=NNC(=Nc3ccccc3F)SC2)c1C	-23%	-4%
O=C(O)CSC1=NCCN1	0%	8%
CCc1ccc(OCc2nnc(SCC(=O)Nc3cccc(C(=O)N4CCOCC4)c3)o2)cc1	?	-3%
Cc1cccc(C)c1-n1c(C)cc(/C=N/NC(N)=S)c1C	?	-16%
COc1ccc(Cl)cc1NC(=O)C(C)n1c(=O)cc(C(F)(F)F)c2c(C)nn(C)c21 (stereo unspecified)	-2%	7%
Cc1ccccc1CN1C(=O)C(O)(CC(=O)c2cccc(Br)c2)c2ccccc21 (stereo unspecified)	-25%	-5%
CC(C)CCN1CC(O)=C(c2nc(-c3ccc(Cl)cc3)cs2)C1=N	25µM*	2%

Screens from PubChem.
